Assay outcomes as filed in PubChem.
Most compounds without a hit are left out; they make up all but 1.8% or so of the library.
LYPLA1 inh = LYPLA1 inhibitors, primary screen, counter-screen for PME1 inhibitor project, biochemical, fluorescence polarization, FP-Rh probe ABPP. 320,000 tested, 0.16% active. recombinant LYPLA1. inhibition, % at 5.9 µM. Acyl-protein thioesterase 1 (Homo sapiens), O75608;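 active = inhibition above the mean of all tested compounds plus 3 SD, set per campaign, cut at about 14% in these data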;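 also: inhibitors block serine hydrolase probe labeling of LYPLA1 so polarization falls; 0% = enzyme with DMSO and 100% = wells lacking LYPLA1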
Target sequence (O75608 whole entry, looked up): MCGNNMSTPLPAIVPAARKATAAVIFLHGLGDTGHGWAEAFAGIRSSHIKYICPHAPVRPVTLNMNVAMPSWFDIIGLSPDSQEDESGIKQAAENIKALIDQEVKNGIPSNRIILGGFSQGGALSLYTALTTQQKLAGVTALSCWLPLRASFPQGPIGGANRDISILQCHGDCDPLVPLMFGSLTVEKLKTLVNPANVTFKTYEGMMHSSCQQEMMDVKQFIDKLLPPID
PME-1 inh = PME-1 inhibitors via competitive probe labeling, primary screen, biochemical, fluorescence polarization, FP-Rh probe, HTS. Protein phosphatase methylesterase 1 (Homo sapiens), Q9Y570. recombinant PME-1. inhibition, % at 5.9 µM. 320,000 tested, 0.53% active;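 active = inhibition above the campaign mean of all compounds plus 3 SD, cut at about 26% in these data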;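 also: competitive labeling of PME-1 active site by serine hydrolase directed probe; 0% = PME-1 with DMSO and 100% = wells lacking PME-1 enzyme; inhibitors block probe labeling so polarization falls and inhibition rises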
Fam108B counter = mouse Fam108B serine hydrolase inhibitors, primary screen, counter-screen for RBBP9 inhibitor project, biochemical, fluorescence polarization. recombinant Fam108B, FP-Rh probe fluorescence polarization. inhibition, % at 9.51 µM. 300,000 tested, 0.33% active;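 active = inhibition above the screen mean inhibition plus 3 SD, computed separately per campaign, cut at about 18% in these data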;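 also: inhibitors lower polarization as less probe binds the enzyme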
PAD4 inh = human PAD4 inhibitors, primary screen, biochemical, fluorescence polarization, 1536-well format; Protein-arginine deiminase type-4 (Homo sapiens), Q9UM07; recombinant PAD4, RCA probe fluorescence polarization; inhibition, % at 6.36 µM; 330,000 tested, 0.41% active; AID 485272, 2010;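 active = percent inhibition above a cutoff equal to the mean of all tested compounds plus 3 SD, cut at about 15% in these data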;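 also: 0% = PAD4 with RCA probe and DMSO and 100% = probe without PAD4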
LYPLA2 inh = LYPLA2 inhibitors, primary screen, counter-screen for PME1 inhibitor project, biochemical, fluorescence polarization, FP-Rh probe ABPP; recombinant LYPLA2; inhibition, % at 5.9 µM; 320,000 tested, 0.38% active;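 active = inhibition above the screen-wide mean plus 3 SD, limit set per campaign, cut at about 26% in these data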;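 also: 0% = LYPLA2 with DMSO and 100% = wells lacking LYPLA2 enzyme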
GSTO1 counter = inhibitors of recombinant GSTO1, primary screen, counter-screen for RBBP9 inhibitor project, biochemical, fluorescence polarization; inhibition, % at 5.96 µM; activity-based probe fluorescence polarization; 300,000 tested, 1.1% active; Glutathione S-transferase omega-1 (Homo sapiens), P78417; AID 1974, 2009;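 active = inhibition above the campaign mean inhibition plus 3 SD, cut at about 35% in these data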;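 also: 0% = GSTO1-1 with DMSO and 100% = wells lacking GSTO1-1 enzyme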
Target sequence (P78417 whole entry, looked up): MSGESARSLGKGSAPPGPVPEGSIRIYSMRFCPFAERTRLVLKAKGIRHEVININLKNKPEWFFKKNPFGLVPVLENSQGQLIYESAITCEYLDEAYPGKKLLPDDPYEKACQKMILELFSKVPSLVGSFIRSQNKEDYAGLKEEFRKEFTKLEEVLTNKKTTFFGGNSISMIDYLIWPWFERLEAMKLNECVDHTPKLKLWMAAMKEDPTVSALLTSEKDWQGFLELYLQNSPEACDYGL
GSTO1 confirm = GSTO1 inhibitor hit confirmation, counter-screen for RBBP9 inhibitor project, biochemical, fluorescence polarization, triplicate; inhibition, % at 5.96 µM; shares compounds with GSTO1 counter; 2,400 tested, 54% active; recombinant GSTO1, probe fluorescence polarization; AID 2176, 2009;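 active = inhibition above the primary screen's cutoff, its mean inhibition plus 3 SD, cut at about 35% in these data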;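 also: loss of polarization as inhibitors block binding of rhodamine sulfonate ester activity probe; 0% = GSTO1 with DMSO and 100% = wells lacking GSTO1 enzyme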
Active calls of the source: *; x = not tested or not shown.

SMILES	LYPLA1 inh	PME-1 inh	Fam108B counter	PAD4 inh	LYPLA2 inh	GSTO1 counter	GSTO1 confirm
CCn1c(SCC(=O)N2CCCCCC2)nc2c(c1=O)SCC2	1	3	5	0	5	2	x
COc1ccc(CC(=O)N2CCN(S(=O)(=O)c3cc(Cl)ccc3Cl)CC2)cc1	0	0	x	-6	4	x	x
Cc1ccccc1CCNC(=O)c1ccc(Cl)c(S(=O)(=O)N2CC(C)OC(C)C2)c1 (stereo unspecified)	-5	-3	x	-7	2	x	x
Cc1nn(-c2ccccc2)c(N2CCCC2)c1/C=N/NC(=O)c1cc(-c2ccccc2)nc2ccccc12	-8	-3	-6	1	-2	-7	x
CCC(C)/C=C/C1=CC2=C(Cl)C(=O)C3(C)OC(=O)C(C(=O)C(C)C(C)O)C3C2=CO1 (stereo unspecified)	0	-6	-1	0	-2	17	x
O=C(Cn1c2ccc(F)cc2c2nc3n(c(=O)c21)CCS3)Nc1ccccc1F	-5	-10	-12	-2	-9	-16	x
Cc1nn(-c2ccccc2)c(Cl)c1/C=N/NC(=O)c1cccc(S(=O)(=O)N2CCCC2)c1	-5	2	-6	4	4	0	x
NS(=O)(=O)c1ccc(CCNC(=O)NC2(C(F)(F)F)Oc3ccccc3O2)cc1	-2	-4	2	-1	5	47*	2
O=C(N/N=C/c1ccc(F)cc1)c1cc(-c2ccco2)nc2ccccc12	-13	5	6	-1	-10	57*	22
O=C(COC(=O)c1c(F)cccc1Cl)NC(=O)Nc1ccc2c(c1)OCCO2	-3	5	x	-2	-10	x	x
Cc1[nH]n(-c2ccccc2)c(=O)c1N=Nc1ccccc1C(=O)O	-2	17	9	1	2	41*	11
Cc1cc(NC(=O)Cc2cccs2)no1	-10	14	12	-19	-12	44*	21
Cc1cc(C)n(Cc2ccc(C(=O)O)cc2)n1	0	2	3	3	2	9	x
COc1ccc(-c2cc(C(=O)NCCc3ccc(S(N)(=O)=O)cc3)c3ccccc3n2)cc1	-4	-3	-6	-2	-17	-18	x
COc1ccc2c(c1)c1nc3n(c(=O)c1n2CC(=O)Nc1cc(C)[nH]n1)CCS3	2	-4	2	0	6	92*	4
CCOc1ccc(-n2c(C)cc(C(=O)CCl)c2C)cc1	1	6	3	-1	3	94*	100*
Cn1c(C(=O)O)c(CC(=O)N2CCC(Cc3ccccc3)CC2)c2ccccc21	-5	-7	-6	-3	-11	42*	9
Cc1ccc(C2=NCCn3c2c2ccc(C(F)(F)F)cc2[n+]3[O-])cc1	0	1	3	-2	-7	2	x
O=C1C(Cl)=C(Nc2ccc(O)cc2)C(=O)c2ccccc21	2	21	12	3	5	90*	92*
Cc1ccc(NC(=O)Cc2ccccc2F)cc1S(=O)(=O)N1CCCCCC1	-5	-2	x	-5	-4	x	x
CCOC(=O)NC1(Nc2cccc(Cl)c2)Oc2ccccc2O1	-1	-2	2	0	2	56*	4
Cn1c(NC(=O)c2ccc(Cl)cc2)c(-c2ccccn2)c(=O)c2ccccc21	2	0	0	5	2	44*	5
c1ccc(-c2c(-c3ccccc3)n(Cc3ccco3)c3ncnc(NCCCn4ccnc4)c23)cc1	3	12	3	-4	1	11	x
O=C(CCl)Nc1cc(S(=O)(=O)N2CCCCCC2)ccc1Cl	2	12	5	5	5	96*	96*
CC1=NN(c2ccc(N)cc2)C(=O)C1	-1	3	5	-5	4	50*	14
SMILES	LYPLA1 inh	PME-1 inh	Fam108B counter	PAD4 inh	LYPLA2 inh	GSTO1 counter	GSTO1 confirm
O=C(Cn1ccc(NC(=O)OCc2ccccc2)nc1=O)NCc1ccccn1	1	-7	x	-1	6	x	x
CN=c1scc(C)n1/N=C/c1ccc(O)c(O)c1O	-4	-14	-2	7	-4	74*	10
Cc1cc2c(NC(=O)CC(C)(C)CC(=O)O)cccc2nn1	0	-7	4	-1	2	42*	7
O=C1c2cc([N+](=O)[O-])cc3cc([N+](=O)[O-])cc(c23)C(=O)N1c1ccccn1	-1	-1	6	13	4	42*	7
CC(=O)C1=C(c2ccc(Br)cc2)C(=O)c2ccccc2C1=O	-3	4	9	-6	-4	39*	3
COc1ccc(C)cc1NC(=O)Nc1ccncc1	2	6	1	4	-4	-2	x
CCN(CC)c1ccc(NC2=C(Cl)C(=O)c3ccccc3C2=O)cc1	-3	7	14	-2	1	83*	84*
COC(=O)CCC(=O)OC1(C)C(=O)C2=CN(C(CO)CO)C(c3ccc(OC)cc3)=CC2=C(Br)C1=O (stereo unspecified)	0	1	3	-2	-2	49*	51*
Cc1ccc(-c2csc3ncn(CC#N)c(=O)c23)cc1C	-7	1	13	-5	-6	39*	30
COc1cc(NC(=S)Nc2cccnc2)cc(OC)c1	-8	-7	-2	9	-9	-2	x
O=C(O)c1ccccc1NCc1ccco1	-3	-3	2	4	-3	1	x
O=C(O)c1cccc(N2C(=O)c3cc([N+](=O)[O-])cc4cc([N+](=O)[O-])cc(c34)C2=O)c1	-1	8	15	42*	3	71*	40*
CCOC(=O)c1ccccc1NC1c2ccccc2C(=O)N1c1ccc(C)cn1 (stereo unspecified)	2	-3	0	0	2	76*	6
COc1ccc(C(=O)OC2CCN(C)CC2)cc1	3	-2	-6	-4	3	8	x
